Screening results deposited in PubChem BioAssay by National Center for Advancing Translational Sciences (NCATS).
Shown is part of a subset that was picked to be rich in hits.
Imprint erasure – qHTS Assay for Compounds that Induce Erasure of Genomic Imprints; mouse ES Peg3-LacZ reporter, beta-gal luminescence, 40 h; Potency, µM (titrated, usually from 60.7 µM), for inactives: at the top dose activity change, positive = activation, usual class: activators; 110,000 tested, 0.02% active; note: potency is the fitted concentration of half-maximal effect
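Gelatin-coated wells received 300 freshly trypsinized female ES cells with a Peg3LacZ-Neo reporter on the maternal allele, then incubated 40 hours at 37C. BetaGlo was added for 5 minutes at room temperature before a single luminescence read.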
p53ts 39C kill – qHTS Screen for Compounds that Selectively Target Cancer Cells with p53 Mutations: Cytotoxicity of p53ts Cells at the Nonpermissive Temperature; H1299-p53A138V viability at 39C, ATP luminescence, 24 h; Potency, µM (highest dose often 46.1 µM), inactives show top-dose activity change, negative = cell killing, most hits filed as cytotoxic; 130,000 tested, 1.5% active; AID 902, 2007; note: potency is the fitted concentration of half-maximal effect; % is set by controls: 0 for no effect and ±100 for the full control effect; nearly all actives have a fitted effect of over 55% in size
FLuc inh – qHTS Assay for Inhibitors of Firefly Luciferase; purified firefly luciferase, luminescence, 8 min; AID 411, 2009; Potency, µM (top dose mostly 57.1 µM), for inactives: at the top dose activity change, negative = inhibition, most hits filed as inhibitors; Luciferin 4-monooxygenase (Photinus pyralis), P08659; 72,000 tested, 2.2% active; note: potency is the fitted concentration of half-maximal effect; % is set by controls: 0 for no effect and ±100 for the full control effect; nearly all actives have a fitted effect of over 40% in size
Target sequence (P08659 whole entry, looked up): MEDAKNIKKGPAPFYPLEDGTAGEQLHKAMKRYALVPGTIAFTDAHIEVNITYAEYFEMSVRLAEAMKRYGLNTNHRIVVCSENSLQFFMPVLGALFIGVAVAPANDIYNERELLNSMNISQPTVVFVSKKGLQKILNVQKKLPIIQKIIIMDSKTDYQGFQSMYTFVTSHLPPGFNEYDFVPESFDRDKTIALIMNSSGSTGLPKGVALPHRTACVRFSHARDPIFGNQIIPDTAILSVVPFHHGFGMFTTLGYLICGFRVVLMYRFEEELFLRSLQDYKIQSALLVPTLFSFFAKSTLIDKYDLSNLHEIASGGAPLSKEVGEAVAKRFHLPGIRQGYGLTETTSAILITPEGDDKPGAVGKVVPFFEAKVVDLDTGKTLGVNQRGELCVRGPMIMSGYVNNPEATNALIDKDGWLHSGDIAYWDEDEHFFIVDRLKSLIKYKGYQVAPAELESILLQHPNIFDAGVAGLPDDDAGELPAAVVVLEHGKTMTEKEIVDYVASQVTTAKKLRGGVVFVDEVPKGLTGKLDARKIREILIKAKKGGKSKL
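Compounds were tested as concentration series (qHTS) against purified P. pyralis luciferase with luciferin and 10 uM ATP in 50 mM imidazole pH 7.2, 50 mM KCl, 7 mM MgCl2, 0.01% Tween 20, 0.05% BSA. Luminescence was read after 8 min at ambient temperature.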
IkB signaling – IkB Signaling. 110,000 tested, 0.04% active. AID 445, 2006. ABC-DLBCL IkBa-CBG/CBR dual luciferase ratio, 4 h; response scale: scaled: untreated 0%, proteasome inhibitor 100%. Potency, µM (doses to about 57.1 µM), for inactives: at the top dose IkBa stabilization activation; active = well fitted curve in the direction sought with a large enough effect in the signal ratio, not every such curve was filed as active; inconclusive = small, poorly fitted or top-dose-only effect, or a change in a side signal; the % refers to the signal ratio;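 note: potency is the fitted concentration of half-maximal effect; the direction sought is a rising ratio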
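In this assay, an IκBα–CBG68 fusion accumulates when IKK-driven degradation is blocked; native CBR normalizes for cell number. OCI-Ly3 cells were treated 4 h with compound and doxycycline, then green and red light read after Chroma-Glo addition.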
p53ts 32C kill – qHTS Screen for Compounds that Selectively Target Cancer Cells with p53 Mutations: Cytotoxicity of p53ts Cells at the Permissive Temperature; H1299-p53A138V at 32C, ATP luminescence viability, 24 h; Potency, µM (top dose mostly 46.1 µM), without a hit: at the highest dose activity change, negative = cytotoxicity, usual class: cytotoxic; 130,000 tested, 0.93% active;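 note: potency is the fitted concentration of half-maximal effect; 0% = DMSO and -100% = full killing by reference compound; nearly all actives have a fitted effect of over 55% in size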
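ATP-content luminescence (ATPlite) read-out after 24 h compound exposure at 32C in H1299-p53A138V cells (600/well). Tested up to 46 uM. Normalized to DMSO (0%) and 100 uM tamoxifen (100% killing); Hill-fit AC50.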
IMPase cell inh – qHTS Assay for Identifying the Cell-Membrane Permeable IMPase Inhibitors; CHO-M1 cells, IP1 accumulation, HTRF TR-FRET ratio; inhibition (IP1 accumulation), % at 46.1 µM; 120,000 tested, under 10 active; active = well fitted curve in the direction sought with a large enough effect in the signal ratio, not every such curve was filed as active; inconclusive = small, poorly fitted or top-dose-only effect, or a change in a side signal; inactive = no such curve, though single readings can be large or run the other way; the % refers to the signal ratio;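 note: cells stimulated with carbachol in lithium chloride buffer; plate controls were DMSO basal wells for no effect and reference inhibitor wells for full effect; higher means more IMPase inhibition seen as more IP1 and lower FRET ratio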
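Carbachol-driven Gq signalling in CHO-M1 cells (2000/well) generates IP1. Compounds that block IMPase raise IP1 and so reduce the FRET signal from Eu-anti-IP1 and d2-IP1 after a 10 min room-temperature lysis.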
* hit, by the source's call; ? = inconclusive; . = not tested or not shown; [ ] = remark or other dose. Unless noted, calls come from the whole dose curve; as a rule, active = well fitted curve in the direction sought with a large enough effect; inconclusive = small, poorly fitted or top-dose-only effect, or another doubt; inactive = no such curve, though single readings can be large; an effect the other way counts as inactive or inconclusive.

SMILES	Imprint erasure	p53ts 39C kill	FLuc inh	IkB signaling	p53ts 32C kill	IMPase cell inh
COc1ccc(CCN(C)CCc2ccc(OC)c(OC)c2)cc1OC	0%	-10%	-4%	0%	-2%	3
COc1cccc2sc(NC(=O)c3ccc4c(c3)OCCO4)nc12	-16%[10.9 µM]	5µM*	.	?	?	.
CCCCN(C)c1ncnc2c1cnn2-c1cccc(Cl)c1	-14%[10.9 µM]	16µM*	.	2%	?	.
Cc1ccc2c(CC(=O)Nc3ccc(N4CCN(C)CC4)cc3C)coc2c1	-14%	?	6.3µM*	2%	?	9
c1ccc(-c2noc(-c3cccc4ccccc34)n2)nc1	-77%	?	7.9µM*	?	?	-8
CCc1ccc(-c2cn(-c3nc(C)cc(C)n3)c(=N)o2)cc1	-23%	-14%	16µM*	?	12%	8
COc1ccccc1CN1CC[C@@]2(CCCN(C(=O)c3cnccn3)C2)C1	.	-2%	-9%[11.4 µM]	3%[11.4 µM]	-2%	.
COc1cccc2[nH]c3c(N4CCCC(C)C4)ncnc3c12 (stereo unspecified)	-17%	?	13µM*	1%	-26%	15
C=CCNc1nc2c3ccccc3n(C(C)=O)c2s1	-19%	-21%	20µM*	?	-23%	3
Cc1ccc(C)c(N2CCN(CCCNC(=O)c3ccc4nc(C(C)C)oc4c3)CC2)c1	-20%[10.9 µM]	-21%	.	0%	-14%	.
COC(=O)C[C@@H]1O[C@H]1[C@H](C)[C@@H](OC)C(C)C	.	1%[9.22 µM]	0%[11.4 µM]	.	7%[9.22 µM]	.
OC[C@@H]1O[C@@H](n2cnc3c(N[C@@H]4C[C@@H]5CC[C@H]4C5)ncnc32)[C@@H](O)[C@H]1O	.	6%	-2%	5%	-10%	3
Cc1nc2ncnn2c(N2CCN(C(c3ccccc3)c3ccccc3)CC2)c1C	-41%	20µM*	1%	?	?	6
O=c1cc(-c2ccc(O)c(O)c2)oc2ccccc12	-49%	9%	.	.	-1%	.
O=C(COC(=O)c1ccccc1NC(=O)c1ccco1)Nc1ccc2c(c1)OCO2	-47%	-13%	-8%	?	5%	5
Cc1cc2oc(C(=O)Nc3nc(-c4ccccc4)ns3)c(C)c2cc1Cl	-9%[10.9 µM]	-12%	.	?	-2%	.
Cc1cc(C(=O)Nc2sc3c(c2C#N)CCC3)no1	-52%	13µM*	16µM*	-2%	10µM*	5
Cn1cc(-c2cc3n(n2)CCC(=O)N3CCCC(=O)NCc2ccc(Cl)cc2)c2ccccc21	-7%[10.9 µM]	13µM*	.	2%	?	.
Cc1ccc(/C=C/c2nc3ccccc3n2S(=O)(=O)c2ccc(Br)cc2)cc1	-16%[10.9 µM]	6.3µM*	.	?	5µM*	.
CC1(C)CCC(NC(=O)[C@H](N)CCC(=O)O)CC1	.	0%	-1%	1%	-4%	-10
Nc1ccc(N)c(Cl)c1	-41%	11%	.	10%	10%[1.84 µM]	.
O=C(N/N=C/c1cccs1)c1ccc2c(c1)OCO2	.	10µM*	.	.	8.9µM*	2
OC[C@@H]1O[C@H](O)[C@@H](Cl)[C@H](O)[C@@H]1O	.	6%	-1%	-5%	-8%	6
COc1ccc(C(=O)CC2(O)C(=O)N(Cc3ccccc3)c3ccc(Br)cc32)cc1 (stereo unspecified)	-12%[10.9 µM]	13µM*	.	?	15%	4
Cc1cccc(-c2nc3c4ccccc4nc(N4CCN(c5cccc(Cl)c5)CC4)n3n2)c1	5%[10.9 µM]	-6%	.	-1%	-3%	.
SMILES	Imprint erasure	p53ts 39C kill	FLuc inh	IkB signaling	p53ts 32C kill	IMPase cell inh
Oc1c(CN2CCN(c3ccccc3)CC2)cc(Br)c2cccnc12	-20%[10.9 µM]	?	-8%[11.4 µM]	9%[11.4 µM]	-4%[9.22 µM]	.
COc1ccccc1CNc1nc(-c2ccc(C(=O)N(C)C)cc2)nc2ccccc12	-26%	-10%	-4%[2.29 µM]	-4%[11.4 µM]	1%	.
Brc1ccc(-c2nc3ccccc3s2)s1	-74%	-30%	16µM*	1%	?	?
CN1CCN(c2ncc3nc(-c4ccccc4)c(=O)n(C)c3n2)CC1	10µM*	-6%	-1%[11.4 µM]	-2%[11.4 µM]	1%	.
Cc1ccc(-c2nc3cc(C)ccc3o2)cc1	-31%	?	0.4µM*	?	10µM*	8
COc1cc(OC)cc(C(=O)N2CCN(C(=O)COc3ccc4ccccc4c3)CC2)c1	-16%	?	10µM*	1%	?	-2
COC(=O)NC(/C=C/c1ccccc1)[C@]1(C(C)=O)CCCC1=O (stereo partly specified)	.	12%[9.22 µM]	.	.	-9%[9.22 µM]	.
CC(C)Cn1nc(NC(=O)c2cccc(Cl)c2)c2cc3ccccc3nc21	-8%[10.9 µM]	13µM*	.	?	-24%	.
CCN(CCNC(=O)C1CCN(Cc2nc(-c3ccc(Cl)cc3)oc2C)CC1)c1ccccc1	-28%	?	-1%	?	25µM*	5
CCCn1c(C)nc2c(NC3CCN(Cc4ccccc4)C3)nc(C)nc21 (stereo unspecified)	-10%	-8%	.	.	0%	.
CCOc1ccc(Nc2nc(-c3cccc(Cl)c3)c3c(n2)-c2ccccc2OC3)cc1	-33%[10.9 µM]	10µM*	.	-5%	?	.
Cc1ccc2nc(NC(=S)NC(=O)c3cccs3)sc2c1	.	.	.	.	.	-6
COc1ccc2c(c1OC)C(=O)N(c1ccccn1)C2	-72%	?	?	4%	?	-14
Cc1cc(NCCN2CCOCC2)n2ncc(-c3ccccc3)c2n1	0%	-7%	20µM*	1%	-4%	1
CCc1ccc2nc(N3CCC(C(=O)O)CC3)sc2c1	-10%[10.9 µM]	6.3µM*	.	?	6.3µM*	.
